According to PubChem BioAssay (NCATS):
Results filed as inconclusive are left out. A number with no mark means an inactive call. Active and inactive are the calls of the source. Calls follow the shape of the dose curve; as a rule, active = well fitted curve in the direction sought with a large enough effect; inconclusive = small, poorly fitted or top-dose-only effect, or another doubt; inactive = no such curve, though single readings can be large; an effect the other way counts as inactive or inconclusive.

Legend:
[1] = qHTS of pediatric cancer cell lines to identify multiple opportunities for drug repurposing: Confirmatory screen for NB-EBc1 cells (AID 1347115); details: NB-EBc1 neuroblastoma cells, viability (cytotoxicity); series mostly up to 45.9 µM;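 also: cells exposed to compound for 48 h before the viability read; nearly all actives have a fitted effect of over 45% in size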; as to activity change, negative = cytotoxic: % is scaled to controls: 0 for no effect and ±100 for the full control effect
Outline: (§1)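 Cells (500-1,000/well) in growth media were settled 5 h at 37 degrees C, then given compounds for 48 h. Viability was read as CellTiter-Glo luminescence. Primary runs used MIPE at 11 points (0.78 nM-46 µM) and NPC at 8 points (0.59 nM-46 µM); follow-ups used 11 points.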

[2] = qHTS of pediatric cancer cell lines to identify multiple opportunities for drug repurposing: Confirmatory screen for SJ-GBM2 cells (AID 1347116); details: SJ-GBM2 glioblastoma cells, viability; series mostly up to 45.9 µM; also: nearly all actives have a fitted effect of over 60% in size;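 as to activity change, negative = cytotoxic: plate controls were DMSO for no effect and bortezomib for full effect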
Outline: (§2)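 Viability measured as metabolically active cells via CellTiter-Glo luminescence following 48 hours of compound exposure, 11-point dilutions in confirmatory testing. 500-1,000 cells/well plated 5 hours before dosing; controls were DMSO and 2.3 µM bortezomib.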

[3] = qHTS of pediatric cancer cell lines to identify multiple opportunities for drug repurposing: Confirmatory screen for BT-37 cells (AID 1347117); details: BT-37 pediatric cancer cells, viability; series mostly up to 45.9 µM; also: nearly all actives have a fitted effect of over 55% in size;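 as to activity change, negative = cytotoxic: plate controls were DMSO for no effect and bortezomib for full effect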
Outline: as §1

[4] = qHTS of pediatric cancer cell lines to identify multiple opportunities for drug repurposing: Confirmatory screen for MG 63 (6-TG R) cells (AID 1347119); details: MG-63 (6-TG resistant) osteosarcoma viability; series mostly up to 45.9 µM; also: nearly all actives have a fitted effect of over 55% in size;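 as to activity change, negative = cytotoxicity: plate controls were DMSO neutral control for no effect and bortezomib for full effect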
Outline: as §1

[5] = qHTS of pediatric cancer cell lines to identify multiple opportunities for drug repurposing: Confirmatory screen for control Hh wild type fibroblast cells (AID 1347121); details: viability qHTS; series mostly up to 45.9 µM; also: nearly all actives have a fitted effect of over 70% in size;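 as to activity, negative = cytotoxic: plate controls were DMSO for no effect and bortezomib for full effect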
Outline: as §1

[6] = qHTS of pediatric cancer cell lines to identify multiple opportunities for drug repurposing: Confirmatory screen for LAN-5 cells (AID 1347113); details: LAN-5 neuroblastoma cell viability; series mostly up to 45.9 µM; also: nearly all actives have a fitted effect of over 65% in size; as to activity change, negative = cytotoxicity: % is scaled to controls: 0 for no effect and ±100 for the full control effect
Outline: as §1

[7] = qHTS of pediatric cancer cell lines to identify multiple opportunities for drug repurposing: Confirmatory screen for DAOY cells (AID 1347114); details: DAOY medulloblastoma cells viability, cytotoxicity qHTS; series mostly up to 45.9 µM; also: nearly all actives have a fitted effect of over 65% in size; as to activity change, negative = cytotoxic: % is scaled to controls: 0 for no effect and ±100 for the full control effect
Outline: as §2

[8] = qHTS of pediatric cancer cell lines to identify multiple opportunities for drug repurposing: Confirmatory screen for TC32 cells (AID 1347118); details: TC32 Ewing sarcoma cells viability qHTS;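 also: cells exposed to compound for 48 h before the read; nearly all actives have a fitted effect of over 65% in size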
Outline: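 Luminescent ATP read-out (CellTiter-Glo) of metabolically active TC32 cells after 48 h exposure. Concentration-response curves came from 11-point (MIPE, 0.78 nM–46 µM) or 8-point (NPC, 0.59 nM–46 µM) primary titrations; follow-up used 11 points.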

[9] = qHTS of pediatric cancer cell lines to identify multiple opportunities for drug repurposing: Confirmatory screen for Rh41 cells (AID 1347123); details: Rh41 rhabdomyosarcoma cells, viability/cytotoxicity qHTS; series mostly up to 45.9 µM;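 also: 48 h compound exposure; nearly all actives have a fitted effect of over 60% in size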
Outline: as §1

[10] = qHTS of pediatric cancer cell lines to identify multiple opportunities for drug repurposing: Confirmatory screen for U-2 OS cells (AID 1347122); details: U-2 OS osteosarcoma cell viability; series mostly up to 45.9 µM; also: nearly all actives have a fitted effect of over 65% in size;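 as to activity change, negative = cytotoxicity: plate controls were DMSO for no effect and bortezomib for full effect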
Outline: as §1
Potency is read from the fitted curve at half-maximal effect.

## NCCCNCCSP(=O)(O)O
[1]
  activity change, negative = cytotoxic: 10.1% [at 9.58 µM]
[2]
  Potency: 0.215 µM (active)
[3]
  activity change, negative = cytotoxic: 0.812% [at 9.58 µM]
[4]
  activity change, negative = cytotoxicity: 6.09% [at 9.58 µM]
[5]
  activity, negative = cytotoxic: 0.865% [at 9.58 µM]

## C[C@]12CC[C@@H]3c4ccc(O)cc4C[C@@H](CCCCCCCCCS(=O)CCCC(F)(F)C(F)(F)F)[C@H]3[C@@H]1CC[C@@H]2O (stereo partly specified)
[6]
  Potency: inactive
[7]
  Potency: inactive
[1]
  Potency: inactive
[2]
  Potency: inactive
[3]
  Potency: inactive
[8]
  Potency: 8.27 µM (active)
[9]
  Potency: 8.27 µM (active)

## C[C@]12C=CC(=O)C=C1CC[C@H]1[C@@H]3C[C@@H](O)[C@](O)(C(=O)CO)[C@@]3(C)C[C@H](O)[C@@]12F
[6]
  Potency: 9.27 µM (active)
[7]
  Potency: inactive
[1]
  Potency: inactive
[3]
  Potency: 9.27 µM (active)
[8]
  Potency: 6.57 µM (active)

## CN1C[C@H](C(=O)N[C@]2(C)O[C@@]3(O)[C@@H]4CCCN4C(=O)[C@H](Cc4ccccc4)N3C2=O)C[C@@H]2c3cccc4[nH]cc(c34)C[C@H]21
[1]
  Potency: inactive
[3]
  Potency: inactive
[4]
  Potency: inactive
[5]
  Potency: inactive
[10]
  Potency: inactive
[9]
  Potency: 3.29 µM (active)

## C[n+]1cc2c3c(ccc2c2ccc4cc5c(cc4c21)OCO5)OCO3
[6]
  Potency: 0.811 µM (active)
[7]
  Potency: 2.29 µM (active)
[1]
  Potency: 3.23 µM (active)
[2]
  Potency: 3.62 µM (active)
[3]
  Potency: 1.44 µM (active)
[8]
  Potency: 1.15 µM (active)
[4]
  Potency: 1.62 µM (active)
[5]
  Potency: 4.56 µM (active)
[10]
  Potency: 1.44 µM (active)
[9]
  Potency: 2.29 µM (active)

## CN/C(=C\[N+](=O)[O-])NCCSCc1ccc(CN(C)C)o1
[6]
  Potency: inactive
[7]
  Potency: inactive
[2]
  Potency: inactive
[3]
  Potency: inactive
[8]
  Potency: 10.4 µM (active)
[4]
  Potency: inactive
[10]
  Potency: inactive
[9]
  Potency: inactive

## Nc1nc(N)c2nc(-c3ccccc3)c(N)nc2n1
[6]
  Potency: inactive
[2]
  Potency: 9.27 µM (active)
[8]
  Potency: 3.69 µM (active)
[5]
  Potency: inactive
[9]
  Potency: inactive
